Screens deposited in PubChem by Broad Institute.
aSyn 5UTR act – Activators via SNCA 5'UTR binding, MLPCN; alpha-synuclein 5'UTR reporter, activators screen; activity score, % (tested at 7.5 µM), hits read low; 7.1% of 300,000 active; in the data active means activity score below about -60%
A number is an active result; 0 = inactive. The sample as a whole holds a higher share of hits than the screen did.

SMILES | aSyn 5UTR act
O=C(Oc1cccc(/C=N/NC(=O)c2ccccn2)c1)c1ccc([N+](=O)[O-])cc1 | -100
Cc1cc(C(=O)N/N=C/c2cccc(Cl)c2Cl)no1 | -107.8
O=C(Cc1ccccc1)Nc1ccc(N2CCOCC2)cc1 | -72.9
O=C1/C(=C\c2ccc3c(c2)OCO3)CCC/C1=C/c1ccc2c(c1)OCO2 | -93
CC(=O)c1ccc(NC(=O)C(C)Sc2nnc(C3CCCCC3)o2)cc1 (configuration not stated) | -127.9
COc1ccccc1NC(=O)c1ccc([N+](=O)[O-])o1 | -98
Cc1cc(O)c(NC(=O)c2ccco2)cc1C | -98.1
CCN(CCn1cccn1)C(=O)CCc1nnc(C2(c3ccc(Cl)cc3)CCC2)o1 | -86
Cc1ccc(/C=N/Nc2nncn2N)cc1 | -120
CC(C)c1ccc(NC(=O)[C@@H]2CCC(=O)N2C2OC(=O)c3ccccc32)cc1 (some centres not stated) | -79.3
Cn1c(N2CCOCC2)c(/C=N/OC(=O)c2ccc(F)cc2)c2ccccc21 | 0
COc1ccc2[nH]c3c(NCCC4=CCCCC4)ncnc3c2c1 | -195
Cc1ccc(-c2cc(-c3cccs3)[nH]n2)c(O)c1 | -127.7
Cn1c(SCc2ccc(C(=O)Nc3nccs3)cc2)nnc1-c1ccccc1 | -103
COC(=O)C1=C(C)Nc2ccc(C)cc2S1 | -63.7
O=C(O)c1cc(N/N=C/c2cccc3ccccc23)ccc1Cl | -131
O=C(Nc1ccc(N2CCCC2)c(Cl)c1)c1ccc2c(c1)OCCO2 | -77.6
c1ccc(CSc2nc3ccccc3[nH]2)cc1 | -116
O=C(COc1ccc(Br)cc1Cl)c1ccc[nH]1 | -69.4
Cc1c(C(=O)Nc2ccccn2)oc2ccccc12 | -259
CCN(CC)CCNC(=O)c1cc2c(=O)n(C)c3ccccc3c2s1 | -70.2
O=C(N/N=C/c1cccs1)c1ccc2ccccc2c1 | -240
CSc1cccc(NC(=O)N2CCCC(CNS(=O)(=O)Cc3ccccc3)C2)c1 (configuration not stated) | -98.4
Cc1ccc(OCC(=O)Nc2ccc3c(c2)OCO3)c(C)c1 | -174.9
CCOC(=O)Nc1nnc(-c2cccc(OC)c2)s1 | -83
SMILES | aSyn 5UTR act
C/C(=N/N=C/c1ccc(N(C)C)cc1)c1ccccc1 | -160
O=C(O)/C=C/c1ccc2ccccc2n1 | -64
Cc1ccc2c(CN(C)Cc3ccccc3)cc(=O)oc2c1C | -80.0
O=c1[nH]c(Nc2ccccn2)cc2ccccc12 | -112.3
Cc1cc2nc(/C(C#N)=C/c3ccncc3)[nH]c2cc1C | -61.7
CC(=O)Nc1sc(C)c(C)c1C(=O)Nc1ccc(C)cc1 | -66
O=C(Nc1ccc(F)cc1)c1sc(Cl)nc1-c1ccccc1 | -72.9
COC(=O)c1ccc(-c2ccc(/C=N/NC(=O)Cc3nnc(N)s3)o2)cc1 | -67
NS(=O)(=O)c1ccc(CNc2ccc3ccccc3n2)cc1 | -120.1
CCCn1nnc(NC(=O)c2ccc(Br)cc2)n1 | -137
CC(C)c1ccc(OCc2ccc(C(=O)N3CCCC3)o2)cc1 | -144
CC1(C(=O)N2CCN(Cc3ccccc3Cl)CC2)CC1(Cl)Cl (configuration not stated) | -71
Cc1ccc2oc(-c3ccc(NC(=O)c4cccnc4)cc3)nc2c1 | -162
CS(=O)(=O)N1N=C(c2ccccc2)CC1c1ccc2nccnc2c1 (configuration not stated) | -77
Cc1ccc(C(=O)CCC(=O)Nc2ccccc2F)cc1 | -98
Cc1ccccc1-c1nc(-c2ccc(NC(=O)c3ccc(Br)o3)cc2)no1 | -199
CCc1ccccc1NC(=O)c1ccc([N+](=O)[O-])s1 | -68
NC(=O)N/N=C/c1ccc(OCc2cccc(Cl)c2)cc1 | -73
COc1cc(/C=N/O)ccc1OCc1ccccc1Cl | -113
CCOC(=O)c1sc(Nc2cccc(Cl)c2)nc1C | -102
COc1ccc(OC)c(C=Nc2ccccc2-c2nc3ccccc3[nH]2)c1 | -212
O=C(Nc1nc2ccccc2[nH]1)C12CC3CC(CC(C3)C1)C2 | -181
COC(=O)/C(=C\C(=O)c1ccccc1)Nc1cccc(C(F)(F)F)c1 | -184.9
CCC1(C)N=C(c2ccc3c(c2)OCO3)CC(c2ccccc2O)N1 (configuration not stated) | -286
Cc1cc(C)n2nc(C(=O)NNC(=O)c3ccc(Cl)cc3)nc2n1 | -75.7
SMILES | aSyn 5UTR act
Cc1nn(-c2ccc3ccccc3c2)c(=O)c2ccccc12 | -183
Cc1ccccc1Cn1nnc(-c2ccc3c(c2)OCO3)n1 | -167.6
CCNc1nc(-c2ccc(Cl)cc2)cs1 | -169.5
COc1cccc2c1OCC(C(=O)Nc1nccs1)=C2 | -121.8
COc1ccccc1OCc1cc(C(=O)N2CC3C[C@@H]4CC2C[C@H](C3)C4)no1 | -119.9
COc1cccc(-n2cnc3sc(-c4ccccc4)cc3c2=O)c1 | -183.9
O=C(Nc1nnc(-c2ccc(F)cc2)s1)c1ccco1 | -121
O=C(Nc1ccc(O)c(-c2nc3ccccc3s2)c1)C1=COCCO1 | -77.7
CCN1CCC2(CC1)Oc1c(OC)cccc1C1CC(c3cccnc3)=NN12 (configuration not stated) | -127.8
O=c1cc(-c2ccccc2)c2ccc(O)cc2o1 | 0
COc1nc(-c2ccccc2)ccc1-c1noc(-c2ccccc2F)n1 | -108.8
Cc1cccc(-c2nnc(NC(=O)c3ccco3)s2)c1 | -124
O=C(Nc1ccc(F)cc1F)c1ccc2ncsc2c1 | -120
O=C(Nc1ccc(Cl)cc1)Nc1ccccn1 | -167.5
COc1ccc(NCc2nc3ccccc3n2CCOc2ccccc2)cc1 | -206.5
CC(=O)c1c(C)oc2ccc(N(C(C)=O)S(=O)(=O)c3ccc(Cl)c([N+](=O)[O-])c3)cc12 | 0
COc1ccc(/C=C(\C#N)C(=O)OC2CCOC2=O)cc1 (configuration not stated) | -84
Cc1nonc1NC(=O)CSc1nc2c(C)cccc2cc1C#N | -98.5
S=C(NCC1CCCO1)Nc1ccc(Cl)cc1 (configuration not stated) | -72
C/C(=N\NC(=O)COc1ccccc1[N+](=O)[O-])c1cccs1 | -146
COc1ccc(-c2nc3cc(C)ccn3c2NCc2ccc3c(c2)OCO3)cc1 | -112
Cc1cc(SCC(=O)c2cccc([N+](=O)[O-])c2)nc(=O)[nH]1 | -91
CNC(=S)N/N=C/c1c(C)nn(-c2ccccc2)c1Cl | -88.6
Cn1nnc2cc(C(=O)Nc3ccccc3F)ccc21 | -111
Cc1nc2ccc(NC(=O)NCCO)cc2s1 | -63.9
SMILES | aSyn 5UTR act
CSc1nsc(NC(=O)Cc2ccccc2)n1 | -85
CCC(C)C(=O)N1CCCC(c2nc(-c3cccs3)no2)C1 (configuration not stated) | -126
O=C(Nc1c(C(=O)Nc2ccc3c(c2)OCCO3)cnn1-c1ccccc1Cl)c1ccco1 | -102.1
O=C(CCc1nc2ccccc2s1)c1ccccc1 | -84.6
O=C(Nc1ccc(CN2CCOCC2)cc1)c1ccc(Br)cc1 | -173
CCC(C)NC(=O)c1cn(-c2cccc(C)n2)cn1 (configuration not stated) | -110
Cc1nn(Cc2ccccc2)c(Cl)c1C(=O)NCCc1ccccc1 | -135.4
